Assay results published in PubChem BioAssay (NCATS).
Results filed as inconclusive are left out. Active and inactive are the calls of the source. The call rests on the fitted dose curve; in most records, active means well fitted curve in the direction sought with a large enough effect; inconclusive means small, poorly fitted or top-dose-only effect, or another doubt; inactive means no such curve, though single readings can be large; an effect the other way counts as inactive or inconclusive.

How the values were obtained:
[1] = target: Cellular tumor antigen p53 (Homo sapiens) (UniProt P04637); test: Primary qHTS for small molecule compounds that upregulate eGFP-tagged delta133p53alpha (in N-terminal) cells. (AID 2060322); details: NCI-H358 eGFP-delta133p53alpha fluorescence, 24 h; activation: stronger effect = higher value;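 further: cells pre-induced with doxycycline then dosed without doxycycline; series mostly up to about 56 µM; 0% = DMSO vehicle and 100% = reference activator; nearly all actives have a fitted effect of over 75% in size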
Procedure, shortened: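 NCI-H358 cells pre-induced 24 h with 10 ng/ml doxycycline for eGFP-delta133p53alpha, plated dox-free and exposed 24 h at 37C to titrated compounds. Fixed, Hoechst-stained; gated GFP peak intensity by laser scanning cytometry, normalized to DMSO (0%) and 57.5 uM 5-azacytidine (100%).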

[2] = target: Aldehyde dehydrogenase, mitochondrial (Homo sapiens) (UniProt P05091); test: qHTS for Inhibitors of the Aldehyde Dehydrogenase Family (ALDH2) Primary screen (AID 2061308);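 further: plate controls were vehicle for no effect and reference inhibitor for full effect; nearly all actives have a fitted effect of over 55% in size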
[3] = target: Retinaldehyde dehydrogenase 3 (Homo sapiens) (UniProt P47895); test: qHTS for Inhibitors of the Aldehyde Dehydrogenase Family (ALDH1A3) Validation screen (AID 2061312); further: on the % scale 0 is the no-effect control and ±100 the full control effect; nearly all actives have a fitted effect of over 45% in size
[4] = target: Retinaldehyde dehydrogenase 3 (Homo sapiens) (UniProt P47895); test: qHTS for Inhibitors of the Aldehyde Dehydrogenase Family (ALDH1A3) Primary screen (AID 2061315);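 further: plate controls were DMSO vehicle for no effect and reference inhibitor for full effect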

Chain of Cellular tumor antigen p53 (Homo sapiens) (P04637 whole entry, looked up): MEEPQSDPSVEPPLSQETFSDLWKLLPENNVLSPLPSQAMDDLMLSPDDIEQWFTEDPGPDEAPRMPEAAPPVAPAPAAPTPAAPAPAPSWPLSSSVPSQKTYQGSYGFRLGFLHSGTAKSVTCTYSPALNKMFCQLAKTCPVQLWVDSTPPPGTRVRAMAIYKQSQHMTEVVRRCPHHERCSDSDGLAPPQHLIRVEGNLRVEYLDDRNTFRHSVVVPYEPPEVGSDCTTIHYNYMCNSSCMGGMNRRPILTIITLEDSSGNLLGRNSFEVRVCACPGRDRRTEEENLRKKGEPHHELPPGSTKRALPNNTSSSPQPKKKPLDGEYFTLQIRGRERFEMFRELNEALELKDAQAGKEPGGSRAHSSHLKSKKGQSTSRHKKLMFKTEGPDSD

COc1ccc([C@@H]2N[C@H](C(=O)O)Cc3c2[nH]c2ccccc32)cc1CN1CCN(c2ccccc2F)CC1
inactive: activation [1] 26.7% | Potency [2] | Potency [3] | Potency [4]

O=C(c1cc2c(cc1F)OC(c1ccc(F)cc1)(c1ccc(Cl)cc1Cl)O2)N1CCOCC1 (configuration not stated)
inactive: activation [1] -4.3% | Potency [2] | Potency [3] | Potency [4]

c1cc(OCCCN2CCCCC2)ccc1CN1CCCCC1
inactive: activation [1] 5.25% | Potency [2] | Potency [3] | Potency [4]

Cc1nc(Nc2ccc(F)cc2)nc(N2CCc3ccccc3C2C)c1C (configuration not stated)
inactive: activation [1] 11.9% | Potency [2] | Potency [3] | Potency [4]

C[C@@H](N[C@H]1CCCC[C@@H]1NC(=O)c1ccc(Cl)cc1)c1cccc2ccccc12
inactive: activation [1] 21.5% | Potency [2] | Potency [3] | Potency [4]

Cc1cc(C)c(S(=O)(=O)n2cc(C)cc2C)c(C)c1
inactive: activation [1] 5.73% | Potency [2] | Potency [3] | Potency [4]

COc1cc(Nc2nc3ccccc3nc2NS(=O)(=O)c2ccc(NC(=O)c3ccc(OC)c(C)c3)cc2)cc(OC)c1
inactive: activation [1] -18.6% | Potency [2] | Potency [3] | Potency [4]

COc1cccc(-n2nc(C(=O)O)cc2-c2ccc(C3CCCCC3)c(Cl)c2)c1
inactive: activation [1] 1.43% | Potency [2] | Potency [3] | Potency [4]
